Assay results taken from PubChem BioAssay (EPA / NIEHS).
The source made the active and inactive calls. The calls were made as follows: active = hit-call score of the fitted dose curve at least 0.9, where 1 is the maximum; inactive = score below 0.9.

Legend:
[1] = read-out: TIMP metallopeptidase inhibitor 2 (TIMP2), TIMP2 (gene 7077); test: BSK_KF3CT_TIMP2: BioMAP Diversity Plus: KF3CT Assay for TIMP metallopeptidase inhibitor 2 (TIMP2) Biomarker Activity (AID 2283071); settings: primary human keratinocytes with fibroblasts; actives raise or lower the signal
How it was run: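 Keratinocyte–fibroblast co-culture, 24 h exposure; TIMP-2 ELISA, DMSO-normalised bidirectional fit. Parallel SRB (0.1%, TCA-fixed, 560 nm) total-protein staining gauges cytotoxicity.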

[2] = read-out: Transforming growth factor beta 1 (TGFb1), TGFB1 (gene 7040); test: BSK_KF3CT_TGFb1: BioMAP Diversity Plus: KF3CT Assay for Transforming growth factor beta 1 (TGFb1) Biomarker Activity (AID 2283072); settings: primary human keratinocytes with fibroblasts; actives raise or lower the signal
How it was run: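 Signal changes in either direction, relative to DMSO, define activity here. TGF-b1 is read by ELISA from a human keratinocyte-fibroblast co-culture 24 h post-dose.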

[3] = read-out: C-C motif chemokine 2 (Homo sapiens) (UniProt P13500); test: BSK_KF3CT_MCP1: BioMAP Diversity Plus: KF3CT Assay for Monocyte Chemoattractant Protein 1 (MCP1/CCL2) Biomarker Activity (AID 2283073); settings: primary human keratinocytes with fibroblasts; actives raise or lower the signal
How it was run: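 Human keratinocyte plus foreskin fibroblast primary co-culture exposed to chemical for 24 h. MCP-1 levels measured by ELISA. Bidirectional curve fitting relative to DMSO negative control as baseline.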

[4] = read-out: Matrix Metallopeptidase 9 (MMP9), MMP9 (gene 4318); test: BSK_KF3CT_MMP9: BioMAP Diversity Plus: KF3CT Assay for Matrix Metallopeptidase 9 (MMP9) Biomarker Activity (AID 2283074); settings: primary human keratinocytes with fibroblasts; actives raise or lower the signal;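 as to AC50: MMP9 protein level quantified by ELISA in the co-culture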
How it was run: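 Human keratinocyte and foreskin fibroblast co-culture exposed to chemicals for 24 h; MMP9 biomarker measured by ELISA, bidirectional fitting relative to DMSO; cytotoxicity tracked by SRB total protein staining in parallel cultures.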

[5] = read-out: urokinase plasminogen activator (uPA), PLAU (gene 5328); test: BSK_KF3CT_uPA: BioMAP Diversity Plus: KF3CT Assay for urokinase plasminogen activator (uPA) Biomarker Activity (AID 2283075); settings: primary human keratinocytes with fibroblasts; actives raise or lower the signal
How it was run: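 Primary human keratinocyte/foreskin fibroblast co-culture exposed to chemical; uPA measured by ELISA at 24 h. Bidirectional fit versus DMSO, with parallel SRB total-protein staining for cytotoxicity.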

[6] = read-out: CD40, CD40 (gene 958); test: BSK_LPS_CD40: BioMAP Diversity Plus: LPS Assay for CD40 Biomarker Activity (AID 2283076); settings: primary human HUVEC with PBMC; actives raise or lower the signal
How it was run: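 Primary human umbilical vein endothelial cells co-cultured with peripheral blood mononuclear cells, LPS-stimulated, were dosed with chemical and read 24 h later. CD40 levels were measured by ELISA and fitted bidirectionally against DMSO as negative control and baseline.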

[7] = read-out: E-selectin (Homo sapiens) (UniProt P16581); test: BSK_LPS_Eselectin: BioMAP Diversity Plus: LPS Assay for Eselectin Biomarker Activity (AID 2283077); settings: primary human HUVEC with PBMC; actives raise or lower the signal
How it was run: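 Human umbilical vein endothelial cells co-cultured with peripheral blood mononuclear cells under LPS stimulation; E-selectin measured by ELISA 24 h after chemical dosing. Activity fitted bidirectionally against DMSO as negative control and baseline.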

[8] = read-out: Interleukin-8 (IL8), CXCL8 (gene 3576); test: BSK_LPS_IL8: BioMAP Diversity Plus: LPS Assay for Interleukin-8 (IL8) Biomarker Activity (AID 2283078); settings: primary human HUVEC with PBMC; actives raise or lower the signal
How it was run: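 Human umbilical vein endothelial cells co-cultured with PBMC were stimulated with LPS; IL-8 levels were measured by ELISA 24 h after chemical dosing. Activity was fitted bidirectionally against DMSO as negative control and baseline.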

[9] = BSK_LPS_SRB: Viability Assessment in the BioMAP Diversity Plus: LPS Assay (AID 2283079); settings: primary human HUVEC with PBMC;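 also: total protein by sulforhodamine B absorbance as a cytotoxicity measure; measured one day after compound addition; fitted in both directions against DMSO so loss or gain of signal counts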
How it was run: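 Human umbilical vein endothelial cells co-cultured with PBMC (LPS system) were dosed for 24 h. Total protein was stained with 0.1% sulforhodamine B after 10% TCA fixation, read at 560 nm, and fitted bidirectionally against DMSO baseline.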

[10] = read-out: Interleukin-1 alpha (IL1a), IL1A (gene 3552); test: BSK_LPS_IL1a: BioMAP Diversity Plus: LPS Assay for Interleukin-1 alpha (IL1a) Biomarker Activity (AID 2283080); settings: primary human HUVEC with PBMC; actives raise or lower the signal
How it was run: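 Human umbilical vein endothelial cells co-cultured with peripheral blood mononuclear cells were LPS-stimulated and exposed to test chemicals for 24 h. IL-1 alpha was quantified by ELISA, with bidirectional curve fitting against DMSO as the negative control and baseline.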

[11] = read-out: Monocyte Chemoattractant Protein-1 (MCP1), CCL2 (gene 6347); test: BSK_LPS_MCP1: BioMAP Diversity Plus: LPS Assay for Monocyte Chemoattractant Protein-1 (MCP1) Biomarker Activity (AID 2283081); settings: primary human HUVEC with PBMC; actives raise or lower the signal;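 as to AC50: secreted MCP-1 protein quantified by ELISA in culture supernatant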
How it was run: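 HUVEC plus PBMC co-culture (human primary cells, LPS system) exposed to test chemical for 24 h; MCP-1 measured by ELISA. Bidirectional curve fitting against DMSO baseline; parallel SRB total-protein staining flags overt cytotoxicity.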

[12] = BSK_LPS_PGE2: BioMAP Diversity Plus: LPS Assay for Prostaglandin E2 (PGE2) Biomarker Activity (AID 2283082); settings: primary human HUVEC with PBMC; actives raise or lower the signal;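 as to AC50: secreted prostaglandin E2 measured by ELISA in LPS-stimulated co-culture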
How it was run: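 Endpoint derived from bidirectional curve fitting versus DMSO of ELISA-measured PGE2 in LPS-stimulated human primary vascular co-culture (HUVEC with PBMC) harvested at 24 h.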

[13] = read-out: Macrophage colony-stimulating factor (MCSF), CSF1 (gene 1435); test: BSK_LPS_MCSF: BioMAP Diversity Plus: LPS Assay for Macrophage colony-stimulating factor (MCSF) Biomarker Activity (AID 2283083); settings: primary human HUVEC with PBMC; actives raise or lower the signal
How it was run: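 Human umbilical vein endothelial cells co-cultured with peripheral blood mononuclear cells were exposed to compound for 24 h. M-CSF levels were measured by ELISA, and bidirectional curve fitting used DMSO as the negative control and baseline.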

[14] = read-out: Tumor necrosis factor (Homo sapiens) (UniProt P01375); test: BSK_LPS_TNFa: BioMAP Diversity Plus: LPS Assay for Tumour Necrosis Factor alpha (TNFa) Biomarker Activity (AID 2283085); settings: primary human HUVEC with PBMC; actives raise or lower the signal
How it was run: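 Primary human vascular co-culture of HUVEC and PBMC; TNFa ELISA 24 h after treatment, analysed as increase or decrease relative to DMSO control.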

[15] = read-out: Vascular cell adhesion molecule 1 (VCAM1), VCAM1 (gene 7412); test: BSK_LPS_VCAM1: BioMAP Diversity Plus: LPS Assay for Vascular cell adhesion molecule 1 (VCAM1) Biomarker Activity (AID 2283086); settings: primary human HUVEC with PBMC; actives raise or lower the signal
How it was run: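 Primary human vascular co-culture (umbilical vein endothelium plus PBMC) stimulated with LPS received chemical; 24 h later VCAM-1 was read by ELISA. Overt cytotoxicity was assessed by sulforhodamine B staining of parallel cultures at the same time point.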

[16] = read-out: CD38, CD38 (gene 952); test: BSK_SAg_CD38: BioMAP Diversity Plus: SAg Assay for CD38 Biomarker Activity (AID 2283087); settings: primary human HUVEC with PBMC; actives raise or lower the signal
How it was run: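 Fluorescence ELISA of cell-surface CD38 served as the read-out, with either increase or decrease fitted against DMSO controls. Cells were a human umbilical vein endothelium plus PBMC co-culture under SEB/TSST-1 stimulation, measured 24 h after dosing.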

[17] = read-out: CD40, CD40 (gene 958); test: BSK_SAg_CD40: BioMAP Diversity Plus: SAg Assay for CD40 Biomarker Activity (AID 2283088); settings: primary human HUVEC with PBMC; actives raise or lower the signal
How it was run: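 Human umbilical vein endothelial cells co-cultured with PBMC; CD40 levels measured by ELISA with fluorescence read-out 24 h after chemical dosing. Gain or loss of signal fitted bidirectionally against DMSO baseline.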

[18] = read-out: CD69, CD69 (gene 969); test: BSK_SAg_CD69: BioMAP Diversity Plus: SAg Assay for CD69 Biomarker Activity (AID 2283089); settings: primary human HUVEC with PBMC; actives raise or lower the signal;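 as to AC50: cell surface CD69 protein quantified by ELISA with fluorescence detection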
How it was run: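 HUVEC co-cultured with PBMC were dosed with chemical, and CD69 was measured by ELISA with fluorescence read-out 24 h later. Bidirectional curve fitting used DMSO as negative control and activity baseline.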

[19] = read-out: Monocyte Chemoattractant Protein-1 (MCP1), CCL2 (gene 6347); test: BSK_SAg_MCP1: BioMAP Diversity Plus: SAg Assay for Monocyte Chemoattractant Protein-1 (MCP1) Biomarker Activity (AID 2283090); settings: primary human HUVEC with PBMC; actives raise or lower the signal
How it was run: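 MCP-1 levels in the endothelial–PBMC SAg co-culture were quantified by ELISA at 24 h post-dosing; both increases and decreases versus DMSO scored. Cytotoxicity monitored by SRB total protein in parallel cultures.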

[20] = read-out: Tissue Factor, F3 (gene 2152); test: BSK_LPS_TissueFactor: BioMAP Diversity Plus: LPS Assay for Tissue Factor Biomarker Activity (AID 2283084); settings: primary human HUVEC with PBMC; actives raise or lower the signal
How it was run: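 Human umbilical vein endothelial cells co-cultured with peripheral blood mononuclear cells were dosed and stimulated with LPS. Cell-surface CD142 was quantified by ELISA at 24 h. Activity was fitted bidirectionally against DMSO baseline.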

Measured: AC50

Chain of Tumor necrosis factor (Homo sapiens) (P01375 whole entry, looked up): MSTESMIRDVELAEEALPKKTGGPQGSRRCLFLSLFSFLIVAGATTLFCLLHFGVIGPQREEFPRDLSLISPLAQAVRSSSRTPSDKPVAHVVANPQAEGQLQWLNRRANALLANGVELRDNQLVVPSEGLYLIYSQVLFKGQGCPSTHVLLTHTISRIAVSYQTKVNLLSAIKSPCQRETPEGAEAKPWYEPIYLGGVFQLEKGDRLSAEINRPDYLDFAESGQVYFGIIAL
Chain of E-selectin (Homo sapiens) (P16581 whole entry, looked up): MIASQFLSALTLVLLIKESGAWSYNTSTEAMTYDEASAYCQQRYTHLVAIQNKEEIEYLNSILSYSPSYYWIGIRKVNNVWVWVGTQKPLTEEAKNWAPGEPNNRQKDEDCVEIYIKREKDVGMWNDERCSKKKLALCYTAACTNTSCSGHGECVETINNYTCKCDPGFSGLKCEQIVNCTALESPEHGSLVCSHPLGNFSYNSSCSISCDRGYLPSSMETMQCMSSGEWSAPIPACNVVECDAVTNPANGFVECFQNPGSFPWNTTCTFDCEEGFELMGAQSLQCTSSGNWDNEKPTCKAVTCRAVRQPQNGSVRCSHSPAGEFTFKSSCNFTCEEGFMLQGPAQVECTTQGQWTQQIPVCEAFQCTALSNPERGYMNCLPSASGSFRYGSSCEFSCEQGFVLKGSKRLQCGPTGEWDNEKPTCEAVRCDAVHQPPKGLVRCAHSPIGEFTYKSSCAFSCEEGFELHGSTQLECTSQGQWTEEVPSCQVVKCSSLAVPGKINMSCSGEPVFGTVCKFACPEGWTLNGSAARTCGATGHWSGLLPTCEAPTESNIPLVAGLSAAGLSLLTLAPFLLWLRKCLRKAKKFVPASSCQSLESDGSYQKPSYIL

Cc1ncc(CO)c(CO)c1O
inactive: [1] | [2] | [3] | [4] | [5] | [6] | [7] | [8] | [9] | [10] | [11] | [12] | [13] | [14] | [15] | [16] | [17] | [18] | [19]

CCCOC(=O)c1cc(O)c(O)c(O)c1
active: [1] 1.49 µM | [2] 1.53 µM | [12] 4.97 µM
inactive: [3] | [4] | [6] | [7] | [8] | [9] | [11] | [13] | [14] | [15] | [16] | [17] | [18]

Clc1ccccc1C(c1ccccc1)(c1ccccc1)n1ccnc1
active: [1] 10 µM | [2] 6.57 µM | [3] 7.25 µM | [4] 5.43 µM | [6] 14.7 µM | [7] 30.7 µM | [8] 30.9 µM | [9] 23.1 µM | [10] 30.5 µM | [11] 29.7 µM | [12] 5.45 µM | [13] 28.3 µM | [14] 32.9 µM | [15] 22.4 µM | [16] 25.9 µM | [17] 20 µM | [18] 24.3 µM

CN1C(=O)N(c2ccccc2Br)Cc2cnc(Nc3ccc4c(c3)OCC(CO)O4)nc21 (stereo not given)
active: [1] 13.7 µM | [2] 15.3 µM | [3] 31 µM | [4] 6.07 µM | [5] 12.4 µM | [6] 7.42 µM | [7] 7.07 µM | [8] 6.07 µM | [9] 4.68 µM | [10] 9.1 µM | [11] 5.19 µM | [12] 3.63 µM | [13] 9.88 µM | [14] 3.14 µM | [15] 7.92 µM | [16] 2.36 µM | [17] 2.19 µM | [18] 2.08 µM

CN(C)c1ccc(C(=C2C=CC(=[N+](C)C)C=C2)c2ccc(N(C)C)cc2)cc1
active: [1] 1.29 µM | [2] 0.595 µM | [3] 3.97 µM | [4] 1.33 µM | [6] 0.438 µM | [7] 0.355 µM | [8] 1.26 µM | [9] 7.67 µM | [11] 0.269 µM | [12] 1.13 µM | [13] 0.476 µM | [14] 1.46 µM | [15] 2.51 µM | [16] 1.01 µM | [17] 0.534 µM | [18] 0.582 µM

CCCCCCCCN(C)CCCCCCCC
inactive: [1] | [2] | [3] | [4] | [5] | [6] | [7] | [8] | [9] | [11] | [12] | [13] | [20] | [14] | [15] | [16] | [17] | [18] | [19]
